Several values for one entry are separate records, joined by “and”; a condition that tells them apart may be missing. Equal entries are not always repeated. This is part of a sample that, as a whole, favours compounds with a hit. Of some 83,000 tested, about 20% had one in any assay.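 Step 1: grow cells in 96-well plates. Step 2: add test compound at a single concentration. Step 3: incubate 48 h. Step 4: record percent growth.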 Activity calls are given as the source filed them. Rule for the calls: active = growth percent below 10; inactive = the rest.
Tests used:
Test in all cases: NCI-60 one-dose screen, 48 h (100 = growth as untreated, 0 = no growth, -100 = all killed)
Conditions in all cases: 10 µM
T-47D breast = test system: T-47D breast
BT-549 breast = test system: BT-549 breast
MDA-MB-435 melanoma = test system: MDA-MB-435 melanoma
SW-620 colon = test system: SW-620 colon
MCF7 breast = test system: MCF7 breast
HCT-116 colon = test system: HCT-116 colon
HCC-2998 colon = test system: HCC-2998 colon
KM12 colon = test system: KM12 colon
MDA-MB-468 breast = test system: MDA-MB-468 breast

Measured: growth

COc1ccc(-c2c(N)c(=O)n(C)c3ccccc23)cc1
inactive: T-47D breast 57.2% | BT-549 breast 43% | MDA-MB-435 melanoma 59.2% | SW-620 colon 65.5% | MCF7 breast 24.8% | HCT-116 colon 37.5% | HCC-2998 colon 81.5% | KM12 colon 64.5% | MDA-MB-468 breast 50.1%

N#Cc1c(-c2ccc(Cl)cc2)cc(-c2ccccc2)nc1OCc1ccccc1
inactive: T-47D breast 52.3% | BT-549 breast 83.4% | MDA-MB-435 melanoma 96.1% | SW-620 colon 84% | MCF7 breast 53.8% | HCT-116 colon 53.7% | HCC-2998 colon 95% | KM12 colon 82.6% | MDA-MB-468 breast 65.4%

CC(=O)OC[C@@]1(C)C2CC[C@]3(C)C(CC=C4C5CC(C)(C)CC[C@]5(C(=O)Nc5ccccc5)CC[C@]43C)[C@@]2(C)C[C@@H](OC(C)=O)[C@@H]1OC(C)=O (some centres not stated)
active: MDA-MB-468 breast -4.16%
inactive: T-47D breast 15.3% | BT-549 breast 47.7% | MDA-MB-435 melanoma 45.7% | SW-620 colon 36.3% | MCF7 breast 24.4% | HCT-116 colon 25.4% | HCC-2998 colon 42.3% | KM12 colon 49%

N#Cc1c(NC(=O)c2ccc(C(O)(C(F)(F)F)C(F)(F)F)cc2)sc2c1CCC(=O)C2
active: T-47D breast -60.5% | BT-549 breast -64.4% | MDA-MB-435 melanoma -45.2% | SW-620 colon -52.8% | MCF7 breast -62.1% | HCT-116 colon -77.7% | HCC-2998 colon -95.6% | KM12 colon -53.8% | MDA-MB-468 breast -90%

CN(CCF)c1ccc(/C=C/C(=O)c2ccc(N)cc2O)cc1
inactive: T-47D breast 50.7% | BT-549 breast 64.1% | MDA-MB-435 melanoma 81.8% | SW-620 colon 90.3% | MCF7 breast 71.1% | HCT-116 colon 73% | HCC-2998 colon 88.5% | KM12 colon 44.4% | MDA-MB-468 breast 51.4%

O=C1CCC(N2Cc3c(C#CCCCNC(=O)c4ccc(NC(=O)[C@@H]5NC6(CCCCC6)[C@@]6(C(=O)Nc7cc(Cl)ccc76)[C@H]5c5cccc(Cl)c5F)cc4)cccc3C2=O)C(=O)N1 (some centres not stated)
active: MCF7 breast 5.5%
inactive: T-47D breast 38.4% | BT-549 breast 32.5% | MDA-MB-435 melanoma 61.6% | SW-620 colon 84.7% | HCT-116 colon 12.6% | HCC-2998 colon 58.6% | KM12 colon 49.2% | MDA-MB-468 breast 39.3%

O=C(Nc1ccc(OCc2ccccc2)cc1)Nc1ccc(Cl)c(C(F)(F)F)c1
active: T-47D breast -2.54% | BT-549 breast -15.9% | MDA-MB-435 melanoma -1.55% | MCF7 breast 2.34% | HCT-116 colon 2.43% | KM12 colon 1.83% | MDA-MB-468 breast -36%
inactive: SW-620 colon 13% | HCC-2998 colon 21.4%

CN(C)c1cccc2c(S(=O)(=O)Nc3cccc(-c4csc(NC(=O)CCCCCN5CCN(c6cc7c(cc6F)C(=O)N(C6CCC(=O)NC6=O)C7=O)CC5)n4)c3)cccc12 (configuration not stated)
inactive: T-47D breast 74.7% | BT-549 breast 85.6% | MDA-MB-435 melanoma 95.2% | SW-620 colon 98.6% | MCF7 breast 73.5% | HCT-116 colon 68.3% | HCC-2998 colon 111% | KM12 colon 104% | MDA-MB-468 breast 59.7%

COc1ccc(-c2ccc(/C=N/NC(=O)c3[nH]c4ccc(Br)cc4c3-c3ccccc3)s2)cc1
inactive: T-47D breast 72% | BT-549 breast 117% | MDA-MB-435 melanoma 107% | SW-620 colon 44.8% | HCT-116 colon 37.5% | KM12 colon 85.5%
active: MCF7 breast 6.19%

C=CC(=O)Nc1nc(-c2cccc(NS(=O)(=O)c3cccc4c(N(C)C)cccc34)c2)cs1
active: T-47D breast 0.269% | BT-549 breast -75.6% | MDA-MB-435 melanoma -92.4% | SW-620 colon -80.6% | MCF7 breast -82.1% | HCT-116 colon -90.3% | HCC-2998 colon -88.1% | KM12 colon -44% | MDA-MB-468 breast -87.8%

COc1ccc(CN2[C@H](C(=O)NCCCCCCC(=O)NO)Cc3c([nH]c4ccccc34)[C@H]2C2CC2)cc1
inactive: BT-549 breast 25.5% | KM12 colon 12.5%
active: T-47D breast -10.3% | MDA-MB-435 melanoma -49.1% | SW-620 colon -68.1% | MCF7 breast 6.39% | HCT-116 colon 2.09% | HCC-2998 colon -36.7% | MDA-MB-468 breast 4.06%

CC(C)C1=C[C@@]23CC[C@@H]4[C@](C)(CCC[C@]4(C)C(=O)NCc4ccccc4)[C@H]2C[C@@H]1[C@H]1C(=O)OC(=O)[C@H]13
inactive: T-47D breast 56% | BT-549 breast 69.6% | MDA-MB-435 melanoma 49.6% | SW-620 colon 54.2% | MCF7 breast 13.2% | HCT-116 colon 23.1% | HCC-2998 colon 53.8% | KM12 colon 24.9% | MDA-MB-468 breast 41.5%

CC(C)C(=O)Nc1ccc(C(=O)NC(=S)Nc2ccc(C(=O)O)cc2)cc1
inactive: T-47D breast 98.9% | BT-549 breast 79.5% | MDA-MB-435 melanoma 102% | SW-620 colon 107% | MCF7 breast 99.9% | HCT-116 colon 104% | HCC-2998 colon 110% | KM12 colon 106% | MDA-MB-468 breast 96%

COc1ccc(C(=O)/C=C/c2ccc(Cl)c(C(F)(F)F)c2)cc1S(N)(=O)=O
active: T-47D breast -82.6% | BT-549 breast -82.3% | MDA-MB-435 melanoma -96.4% | SW-620 colon -94.7% | MCF7 breast -93.6% | HCT-116 colon -71.6% | HCC-2998 colon -88.3% | KM12 colon -43.7% | MDA-MB-468 breast -93.4%

COc1ccc(C(=O)CSc2nnc(-c3c[nH]c4ccccc34)n2-c2ccccc2)cc1
inactive: T-47D breast 56.7% | BT-549 breast 24.7% | MDA-MB-435 melanoma 69.1% | SW-620 colon 86.3% | MCF7 breast 45.6% | HCT-116 colon 52.5% | HCC-2998 colon 77.8% | KM12 colon 88.1% | MDA-MB-468 breast 59.8%

O=C1Nc2ccc(Cl)cc2/C1=C/c1ccc(OCc2ccc(Br)cc2F)cc1
active: HCT-116 colon -10.8%
inactive: T-47D breast 10.1% | BT-549 breast 81.9% | MDA-MB-435 melanoma 60.2% | SW-620 colon 23.6% | MCF7 breast 12.1% | HCC-2998 colon 77.5% | KM12 colon 59.1% | MDA-MB-468 breast 92.6% and 48.8%

Cc1cc(=O)oc2cc(OCCCCOc3ccc(/C=C/C(=O)Nc4ccccc4[N+](=O)[O-])cc3)ccc12
inactive: T-47D breast 100% | BT-549 breast 117% | MDA-MB-435 melanoma 112% | SW-620 colon 114% | MCF7 breast 97% | HCT-116 colon 115% | HCC-2998 colon 120% | KM12 colon 109% | MDA-MB-468 breast 169%

NS(=O)(=O)c1ccc(NC(=O)CSc2ccc(-c3ccc(Cl)cc3)nn2)c(Br)c1
inactive: T-47D breast 41.6% | BT-549 breast 26.8% | MDA-MB-435 melanoma 84.8% | SW-620 colon 82.8% | MCF7 breast 26.8% | HCT-116 colon 26.6% | KM12 colon 64.6%

COc1ccc2nc(Cl)c(-c3cc(-c4ccccc4)nc(=O)[nH]3)cc2c1
inactive: T-47D breast 37.8% | BT-549 breast 38.9% | MDA-MB-435 melanoma 75.9% | SW-620 colon 11.1% | MCF7 breast 10.2% | HCC-2998 colon 84.9% | KM12 colon 18.3% | MDA-MB-468 breast 28.5%
active: HCT-116 colon 9.44%

COC1=C[C@@]23CCC(=O)N2CCc2cc4c(cc2[C@H]3[C@H]1OC(=O)C(C)(C)O)OCO4
inactive: T-47D breast 91.6% | BT-549 breast 98.9% | MDA-MB-435 melanoma 98.4% | SW-620 colon 105% | MCF7 breast 92.7% | HCT-116 colon 101% | HCC-2998 colon 103% | KM12 colon 101% | MDA-MB-468 breast 91.5%

Cc1cc(C)cc(Oc2cccc(-c3c(C)nnn3C3CCN(CCN(C)C)CC3)n2)c1
active: BT-549 breast 9.68% | MCF7 breast 6.99% | HCC-2998 colon 0.234% | MDA-MB-468 breast -20.2%
inactive: T-47D breast 24.8% | MDA-MB-435 melanoma 20.7% | SW-620 colon 45.9% | HCT-116 colon 15.2% | KM12 colon 37%

C/C(=N\N=C\c1ccc(N(C)C)cc1)c1ccc2c(c1)Nc1ccccc1S2
active: MDA-MB-468 breast 8.43%
inactive: T-47D breast 44.6% | BT-549 breast 58.2% | MDA-MB-435 melanoma 51.1% | SW-620 colon 35.3% | MCF7 breast 35.8% | HCT-116 colon 31.4% | KM12 colon 60.9%

O=C(CNc1nc(-c2ccccc2)cs1)Nc1cccc(Cl)c1
active: T-47D breast 7.64%
inactive: BT-549 breast 25.8% | MDA-MB-435 melanoma 42.1% | SW-620 colon 35.9% | MCF7 breast 21.8% | HCT-116 colon 27.6% | KM12 colon 23.6%

CN1C(=O)N(C)C2SC(N/N=C/C=C/c3ccccc3)=NC21 (configuration not stated)
inactive: T-47D breast 61.8% | BT-549 breast 64.1% | SW-620 colon 63.9% | MCF7 breast 27.6% | HCT-116 colon 71.6% | HCC-2998 colon 85.3% | KM12 colon 58%
active: MDA-MB-435 melanoma -19.6% | MDA-MB-468 breast -4.12%

COc1cc(OC(F)(F)F)ccc1C(=O)Nc1sc2c(c1C#N)CCC(=O)C2
active: T-47D breast -4.87%
inactive: BT-549 breast 14.1% | MDA-MB-435 melanoma 97.9% | SW-620 colon 31.6% | MCF7 breast 73.2% | HCT-116 colon 40.7% | HCC-2998 colon 111% | KM12 colon 88.1% | MDA-MB-468 breast 77.7%

Cc1ccc(-c2nc(Nc3ccccc3C(=O)O)c3ccccc3n2)cc1
active: BT-549 breast -23.5% | MCF7 breast 7.7% | HCT-116 colon 6.7% | HCC-2998 colon 5.44% | KM12 colon 8.37% | MDA-MB-468 breast -26.9%
inactive: T-47D breast 10.7% | MDA-MB-435 melanoma 23.4% | SW-620 colon 14.5%

— PubChem BioAssay (NCI)
